Test results reported in PubChem BioAssay (NCATS).
Results filed as inconclusive are left out. Active and inactive are the calls of the source. Unless noted, calls follow the shape of the dose curve; as a rule, active = well fitted curve in the direction sought with a large enough effect; inconclusive = small, poorly fitted or top-dose-only effect, or another doubt; inactive = no such curve, though single readings can be large; an effect the other way counts as inactive or inconclusive.

Legend:
[1] = Cell Viability - LYMP2-001 (AID 921); also: series mostly up to about 92 µM; nearly all actives have a fitted effect of over 70% in size
In short: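 Cellular ATP loss read by luciferase luminescence after 24 h compound exposure at 37 C in complete medium. LYMP2-001 lymphoblastoid cells, 2500/well; qHTS concentration-response data fitted with Hill equation for AC50.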

[2] = MultiTox-Fluor Cytotoxicity Assay - LYMP1-001 - Dead Cells (AID 946);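 also: cells exposed to compound for 16 h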
In short: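 Seed 2500 LYMP1-001 cells/well, incubate 5 hr at 37 C; add compound, 16 hr at 37 C; add MultiTox-Fluor reagent, 60 min RT; read dead-cell fluorescence Ex/Em=485/520. Normalize to DMSO and 15 uM tetraoctylammonium bromide.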

[3] = MultiTox-Fluor Cytotoxicity Assay - LYMP1-001 - Live Cells (AID 947)
[4] = Cell Viability - LYMP1-002 - Assay at 16 hr (AID 948)
In short: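 ATP luminescence (CellTiter-Glo) was measured after 16 hr compound exposure at 37 C of 2500 lymphoblastoid LYMP1-002 cells per well. Concentration-response curves were fitted with the Hill equation to give AC50.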

[5] = MultiTox-Fluor Cytotoxicity Assay - LYMP1-003 - Dead Cells (AID 961);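 also: cells exposed to compound for 16 h at 37 °C; nearly all actives have a fitted effect of over 70% in size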
In short: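 LYMP1-003 lymphoblastoid, 2500 cells/well, 5 hr settle then 16 hr cpd at 37 C; MultiTox-Fluor reagent 60 min RT; Ex/Em 485/520 dead-cell signal; norm. DMSO = 0%, 15 uM tetraoctylammonium bromide = 100%; Hill AC50.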

[6] = MultiTox-Fluor Cytotoxicity Assay - LYMP1-003 - Live Cells (AID 962);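 also: cells exposed to compound for 16 hours at 37 °C; cytotoxic hits lower the live-cell protease signal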
In short: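 Acute cytotoxicity is scored as a drop in live-cell protease activity in human lymphoblastoid LYMP1-003 cells after 16 hr compound exposure at 37 C. AC50 values come from Hill-equation modelling of concentration-response data.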

[7] = Cell Viability - LYMP1-003 - Assay at 24 hr (AID 963)
In short: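 Cytotoxicity is scored as a concentration-dependent fall in ATP-linked luciferase signal in human lymphoblastoid LYMP1-003 cells treated 24 hr at 37 C in complete culture medium.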

[8] = Cell Viability - LYMP1-003 - Assay at 40 hr (AID 964); also: series mostly up to about 92 µM; nearly all actives have a fitted effect of over 60% in size
In short: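 Luminescent ATP signal (CellTiter-Glo) served as the viability read-out after 40 hr compound treatment of human lymphoblastoid LYMP1-003 cells at 37 C. Decreases in ATP were fitted with the Hill equation to give AC50.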

[9] = Cell Viability - LYMP2-004 (AID 966); also: nearly all actives have a fitted effect of over 65% in size
In short: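 qHTS cytotoxicity: human lymphoblastoid line, 24 hr compound treatment, 37 C, complete medium. Viability read as cellular ATP via luciferase luminescence; tetraoctylammonium bromide served as positive control.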

[10] = Cell Viability - LYMP2-005 (AID 967); also: series mostly up to about 92 µM
In short: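 LYMP2-005 human lymphoblastoid cells (2500/well) were treated with compounds for 24 h at 37 C. Intracellular ATP was then measured by CellTiter-Glo luminescence after 30 min at room temperature. AC50 values came from Hill-equation fits of qHTS concentration-response data.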

[11] = Cell Viability - LYMP2-009 (AID 968); also: series mostly up to about 92 µM; nearly all actives have a fitted effect of over 55% in size
[12] = Cell Viability - LYMP2-011 (AID 969); also: nearly all actives have a fitted effect of over 60% in size
In short: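 In this qHTS cytotoxicity format, compounds are tested across concentrations on human lymphoblastoid cells in complete medium for 24 hours at 37 C. Viability is taken as cellular ATP measured by luciferase luminescence.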

[13] = qHTS Assay for Identification of Small Molecule Agonists for Thrombopoietin (TPO) Signaling Pathway (AID 917)
In short: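 Luciferase reporter (Glycoprotein IIb promoter) in IL-3-deprived Ba/F3 cells carrying human TPO receptor; compounds co-added with 26 pM TPO, incubated 24 h, 37 C. Steadylite luminescence measured after 10 min.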

[14] = molecular target: Pyruvate kinase (Leishmania mexicana) (UniProt Q27686); test: qHTS Validation Assay for Inhibitors of Leishmania Mexicana Pyruvate Kinase (AID 945)
In short: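 Luminescent ATP detection (PKLight) after a 1 h room-temperature reaction of 0.2 nM LmPYK E451W mutant with 0.5 mM PEP and 0.1 mM ADP at pH 7.2. Activity is normalized to DMSO-only control wells.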

[15] = molecular target: Pyruvate kinase PKM (Homo sapiens) (UniProt P14618); test: qHTS Assay for Activators of Human Muscle Pyruvate Kinase (AID 954; active = well fitted curve in the direction sought with a large enough effect, not every such curve was filed as active)
In short: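 PKM2, human, >95% pure, 0.1 nM; PEP 0.5 mM (Km), ADP 0.1 mM; 50 mM imidazole pH 7.2, 50 mM KCl, 0.01% Tween 20, 0.05% BSA; 1 h RT; luciferase luminescence readout.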

[16] = molecular target: Alpha-galactosidase (Coffea arabica) (UniProt Q42656); test: Counterscreen for Glucocerebrosidase Inhibitors: qHTS Assay for Coffee Bean alpha-Galactosidase at pH 4.5 (AID 957); also: series mostly up to about 77 µM
In short: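 Enzyme is added first (2 nM final), then compounds titrated from 0.7 nM to 77 uM, then 80 uM 4-methylumbelliferyl alpha-D-galactopyranoside; after 20 min at room temperature a pH 10 NaOH/glycine stop precedes fluorescence reading at 365/440 nm.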

[17] = Confirmation and Secondary Assay for Modulators of Hemoglobin Beta Chain Splicing at IVS2 705 locus (AID 930);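 also: HeLa cells stably expressing the EGFP-705 splicing reporter; GFP fluorescence per well restored by corrected splicing of the IVS2-705 intron in EGFP; series mostly up to about 46 µM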
In short: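 Read-out: total peak GFP fluorescence per well (488 nm excitation, 500-520 nm emission) by laser-scanning cytometry. Cells: HeLa EGFP-705 splicing reporter, 2 days compound exposure in Optimem/2% FCS.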

[18] = molecular target: Muscarinic acetylcholine receptor M1 (Rattus norvegicus) (UniProt P08482); test: qHTS Assay for Antagonists of Acetylcholine Muscarinic M1 Receptor: Kinetic Measurement of Intracellular Calcium Response (AID 943);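 also: Fluo-4 calcium signal as peak divided by basal fluorescence over 4 min; series mostly up to about 35 µM; nearly all actives have a fitted effect of over 75% in size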
In short: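 Antagonism is measured as inhibition of the carbachol-evoked calcium rise in CHO cells transfected with rat M1. Cells are dye-loaded, exposed to compound for 10 min, then stimulated with 100 nM carbachol (EC80).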

[19] = molecular target: Muscarinic acetylcholine receptor M1 (Rattus norvegicus) (UniProt P08482); test: qHTS Assay for Antagonists of Acetylcholine Muscarinic M1 Receptor: Measurement of IP-One Response (AID 944); also: nearly all actives have a fitted effect of over 75% in size
In short: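 Antagonist mode with rat M1 receptor transfected into CHO cells. Compound is added first for 10 min, carbachol at its EC80 follows for 30 min, and lysis reagents then allow TR-FRET detection of accumulated IP1.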

Measured: Potency

Chain of Muscarinic acetylcholine receptor M1 (Rattus norvegicus) (P08482 whole entry, looked up): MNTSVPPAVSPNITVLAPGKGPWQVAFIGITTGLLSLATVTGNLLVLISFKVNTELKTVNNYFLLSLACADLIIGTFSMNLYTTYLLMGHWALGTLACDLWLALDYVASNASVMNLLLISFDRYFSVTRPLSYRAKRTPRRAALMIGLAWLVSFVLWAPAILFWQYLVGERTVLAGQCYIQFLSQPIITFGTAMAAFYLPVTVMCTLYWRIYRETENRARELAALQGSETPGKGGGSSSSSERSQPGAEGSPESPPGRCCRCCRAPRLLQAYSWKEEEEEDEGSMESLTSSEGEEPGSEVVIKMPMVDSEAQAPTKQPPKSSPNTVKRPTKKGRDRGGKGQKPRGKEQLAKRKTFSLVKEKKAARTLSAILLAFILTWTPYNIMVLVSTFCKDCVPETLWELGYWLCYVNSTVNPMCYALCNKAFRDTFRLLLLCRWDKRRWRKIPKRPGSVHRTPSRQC
Chain of Pyruvate kinase (Leishmania mexicana) (Q27686 2-499 E452W): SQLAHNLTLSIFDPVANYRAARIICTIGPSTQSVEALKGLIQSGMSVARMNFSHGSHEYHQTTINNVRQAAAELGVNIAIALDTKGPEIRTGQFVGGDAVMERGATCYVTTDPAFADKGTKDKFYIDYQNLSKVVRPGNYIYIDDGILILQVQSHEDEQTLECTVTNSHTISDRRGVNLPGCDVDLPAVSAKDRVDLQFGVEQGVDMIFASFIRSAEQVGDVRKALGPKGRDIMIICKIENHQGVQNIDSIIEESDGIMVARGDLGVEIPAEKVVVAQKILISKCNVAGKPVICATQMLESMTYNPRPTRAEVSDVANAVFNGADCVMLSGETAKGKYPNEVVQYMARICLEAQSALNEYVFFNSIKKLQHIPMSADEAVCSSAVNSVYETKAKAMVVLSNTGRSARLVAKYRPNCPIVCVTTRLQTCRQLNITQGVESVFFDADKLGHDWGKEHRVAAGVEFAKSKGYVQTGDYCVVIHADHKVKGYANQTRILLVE
Chain of Alpha-galactosidase (Coffea arabica) (Q42656 whole entry, looked up): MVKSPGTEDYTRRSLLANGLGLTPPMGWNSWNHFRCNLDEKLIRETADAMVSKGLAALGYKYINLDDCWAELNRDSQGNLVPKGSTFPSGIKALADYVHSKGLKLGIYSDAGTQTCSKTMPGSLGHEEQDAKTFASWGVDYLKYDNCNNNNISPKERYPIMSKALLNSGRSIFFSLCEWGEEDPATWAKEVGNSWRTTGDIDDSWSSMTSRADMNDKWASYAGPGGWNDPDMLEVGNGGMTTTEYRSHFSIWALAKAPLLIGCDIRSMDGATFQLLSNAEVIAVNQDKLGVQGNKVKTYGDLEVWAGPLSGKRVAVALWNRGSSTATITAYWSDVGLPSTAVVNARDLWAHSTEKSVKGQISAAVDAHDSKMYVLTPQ
Chain of Pyruvate kinase PKM (Homo sapiens) (P14618 whole entry, looked up): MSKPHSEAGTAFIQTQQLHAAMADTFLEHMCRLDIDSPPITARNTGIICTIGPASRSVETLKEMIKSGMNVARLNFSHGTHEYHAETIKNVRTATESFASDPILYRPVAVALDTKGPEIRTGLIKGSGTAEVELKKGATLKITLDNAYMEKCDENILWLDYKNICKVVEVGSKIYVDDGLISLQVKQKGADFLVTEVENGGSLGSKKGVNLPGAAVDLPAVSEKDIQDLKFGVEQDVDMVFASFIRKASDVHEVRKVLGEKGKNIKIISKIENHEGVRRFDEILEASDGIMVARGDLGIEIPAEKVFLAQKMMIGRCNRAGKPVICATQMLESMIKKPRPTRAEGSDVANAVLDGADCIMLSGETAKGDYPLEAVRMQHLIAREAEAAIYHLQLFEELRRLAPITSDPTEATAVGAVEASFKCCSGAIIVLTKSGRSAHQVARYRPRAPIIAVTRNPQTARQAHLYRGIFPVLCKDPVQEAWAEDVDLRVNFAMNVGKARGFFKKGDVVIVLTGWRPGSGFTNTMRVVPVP

CCOCCOC(C)=O
not listed: [13] | [14] | [15] | [16] | [17] | [18] | [19]
inactive: all other assays above

C[C@]12N[C@H](Cc3ccccc31)c1ccccc12
inactive: [13] | [14] | [15] | [16]

Cc1cc(O)ccc1Cl
not listed: [13] | [14] | [15] | [16] | [18] | [19]
inactive: all other assays above

CC(C)(O)C(=O)Nc1ccc([N+](=O)[O-])c(C(F)(F)F)c1
not listed: [13] | [14] | [15] | [16] | [17] | [18] | [19]
inactive: all other assays above

O=C1CCCN1CC#CCN1CCCC1
inactive: [13] | [17] | [18] | [19] | [14] | [15] | [16]

NCCc1c[nH]c2ccccc12
inactive: [13] | [17] | [18] | [19] | [14] | [15] | [16]

CC(C)c1ccc2c(c1)c(SC(C)(C)C)c(CC(C)(C)C(=O)O)n2Cc1ccc(Cl)cc1
inactive: [16]

CC(C)(Sc1ccc(CCN(CCCCC2CCCCC2)C(=O)NC2CCCCC2)cc1)C(=O)O
inactive: [16]

C[N+](C)(C)CC(=O)O
inactive: [16]

CC#C[C@]1(O)CC[C@H]2[C@@H]3CCC4=CC(=O)CCC4=C3[C@H](c3ccc(N(C)C)cc3)C[C@@]21C
inactive: [16]

Nc1ccc([N+](=O)[O-])cc1
not listed: [10] | [13] | [14] | [15] | [16] | [17] | [18] | [19]
inactive: all other assays above

S=C(NC1CCCCC1)N1CCC(c2cnc[nH]2)CC1
inactive: [14] | [15] | [16]

CCn1cc(C(=O)O)c(=O)c2cc3c(cc21)OCO3
inactive: [16]

CCN(CC)CCNC(=O)c1ccc(NC(C)=O)cc1
inactive: [16]

C=CC(=O)NCNC(=O)C=C
not listed: [13] | [14] | [15] | [16] | [17] | [18] | [19]
inactive: all other assays above

CC(Cc1ccc(O)cc1)NCC(O)c1cc(O)cc(O)c1 (centres undefined)
inactive: [17]

CCOP(=O)(NC(C)C)Oc1ccc(SC)c(C)c1 (centres undefined)
not listed: [3] | [13] | [14] | [15] | [16] | [17] | [18] | [19]
inactive: all other assays above

CNCCc1ccc(O)c(O)c1
inactive: [18] | [19] | [14] | [15] | [16]

CCN1CCc2nc(N)oc2CC1
inactive: [16]

O=C(O)CCCOc1ccc(Cl)cc1Cl
inactive: [17]

O=S(=O)(c1ccc(Cl)cc1)c1ccc(Cl)cc1
not listed: [13] | [14] | [15] | [16] | [17] | [18] | [19]
inactive: all other assays above

O=C(O)COc1ccccc1
not listed: [3] | [13] | [14] | [15] | [16] | [17] | [18] | [19]
inactive: all other assays above
